Experimental findings from PubChem BioAssay AID493168 (National Center for Advancing Translational Sciences (NCATS), 2011) are described below.

Records with an inconclusive call do not appear. Where a call stands in place of a potency, no number is given. Activity calls are given as the source filed them. Calls follow the shape of the dose curve; as a rule, active = well fitted inhibition curve with a large enough effect; inconclusive = small, poorly fitted or top-dose-only effect, or effect the other way; inactive = flat fitted curve, though single readings scatter.
Potency is read from the fitted curve at half-maximal effect.

Chain of Ubiquitin carboxyl-terminal hydrolase 2 (Homo sapiens) (O75604 whole entry, looked up): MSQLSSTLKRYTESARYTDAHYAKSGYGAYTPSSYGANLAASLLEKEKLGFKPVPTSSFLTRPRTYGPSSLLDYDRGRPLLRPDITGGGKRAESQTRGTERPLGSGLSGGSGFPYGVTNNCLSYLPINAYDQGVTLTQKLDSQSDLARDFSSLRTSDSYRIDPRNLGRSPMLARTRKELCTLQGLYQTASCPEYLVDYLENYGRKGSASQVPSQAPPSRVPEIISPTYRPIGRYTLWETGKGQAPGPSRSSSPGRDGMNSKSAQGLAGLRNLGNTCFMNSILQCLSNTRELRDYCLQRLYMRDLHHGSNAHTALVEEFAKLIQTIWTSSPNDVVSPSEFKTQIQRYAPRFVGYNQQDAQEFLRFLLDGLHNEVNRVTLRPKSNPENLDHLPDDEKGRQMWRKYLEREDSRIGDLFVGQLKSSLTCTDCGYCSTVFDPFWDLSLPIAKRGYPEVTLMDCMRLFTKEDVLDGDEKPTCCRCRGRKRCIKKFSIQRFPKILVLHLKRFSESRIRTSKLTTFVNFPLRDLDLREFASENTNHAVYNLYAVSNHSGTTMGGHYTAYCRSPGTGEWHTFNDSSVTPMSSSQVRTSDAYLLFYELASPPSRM

In the assay the target is Ubiquitin carboxyl-terminal hydrolase 2 (Homo sapiens) (UniProt O75604). The assay is described as follows: Confirmation Assay for Inhibitors of Ubiquitin-specific Protease USP2a Using CHOP2 as the Reporter. Also: nearly all actives have a fitted effect of over 55% in size. To be noted: USP2 core, Ub-CHOP2 coupled reporter fluorescence; series mostly up to 38.3 µM. The procedure, abridged:
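Ub-CHOP2 cleavage coupled to reporter activation was read by fluorescence after 60 min at RT, with 25 nM final Ub-CHOP2 and substrate. Enzyme (10 nM final USP2 core) first sat 30 min with compound; data were normalized to NEM and fitted to concentration-response curves.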
For `O=C(CSc1nc(O)cc(=O)n1-c1ccccc1)NC1CCCCC1`, the Potency result was “inactive”. For `CNS(=O)(=O)c1cccc(C(=O)OCC(=O)c2cc(C)n(-c3ccc4c(c3)OCO4)c2C)c1`, the Potency entry is “inactive”. Next, `CCOC(=O)CN1C(=O)S/C(=C/c2ccc(O)c([N+](=O)[O-])c2)C1=O`: “inactive”. Next, `O=C(COC(=O)c1cc(-c2ccc(Cl)s2)nc2ccccc12)NCc1ccco1`: 18.5 µM (active); `NC1=NC2(CCC(c3ccccc3)CC2)n2c(nc3ccccc32)N1` (stereo unspecified): “inactive”; `COC(=O)CC1Oc2ccc(C)cc2NC1=O` (stereo unspecified): “inactive”. For `CN(C)c1ccc(-c2ccccc2)nn1` the value was “inactive”; for `CN(CC(=O)Nc1cccc2ccccc12)C(=O)c1ccc(NC(=O)CC#N)cc1`, “inactive”. As to `COc1cc(OC)cc(-c2c(C#Cc3ccsc3)c3cc(-c4ccc(OC)c(F)c4)ccc3n2C)c1`, the Potency result is “inactive”. Turning to `Cc1ccc(NS(=O)(=O)c2cccc(C(=O)OCC(=O)NCc3ccco3)c2)cc1`, the Potency entry was “inactive”. For `Cc1ccc(C(=O)N(c2c(C)n(C)n(-c3ccccc3)c2=O)C(C)C)cc1`, the Potency result was “inactive”.

As to `CCN(C[C@H]1N[C@@](CC)(C(=O)OC)[C@H]2C(=O)N(Cc3ccccc3)C(=O)[C@@H]12)C(=O)Nc1ccc(C)cc1`, the Potency result is “inactive”. On to `O=C(N/C(=C/c1cccnc1)C(=O)N1CCOCC1)c1ccco1`, for which the Potency result is “inactive”. For `COc1ccc(-c2cc(C(F)(F)F)nc(S(C)(=O)=O)n2)cc1` the value was “inactive”; for `O=C(CSCc1cnn(-c2ccccc2)c1-n1cccc1)NCC1CCCO1` (stereo unspecified), “inactive”; for `CCOc1ccccc1C(=O)N[C@H](C(=O)Nc1ccc(OC)c(S(=O)(=O)N2CCOCC2)c1)C(C)C`, “inactive”.
